Hit rate of the full screen: of about 340,000 compounds, about 1,000 (0.29%) were called active. Rule as the data show it: inconclusive = inhibition above about 29% without an active follow-up result; inactive = below that. The list is a sample of the results. Entries with a potency or affinity are not part of this list.
Biological target: Genome polyprotein (Dengue virus type 2 (strain 16681-PDK53)) (UniProt P29991)
Assay: flavivirus cap methylation enzyme inhibition – biochemical, confirmation dose response, primary screen (AID 588689)
Conditions: Dengue-2 NS5 methyltransferase capping enzyme assay, at 25 µM, stronger effect = higher value

Genome polyprotein (Dengue virus type 2 (strain 16681-PDK53)), sequence (P29991 whole entry, looked up): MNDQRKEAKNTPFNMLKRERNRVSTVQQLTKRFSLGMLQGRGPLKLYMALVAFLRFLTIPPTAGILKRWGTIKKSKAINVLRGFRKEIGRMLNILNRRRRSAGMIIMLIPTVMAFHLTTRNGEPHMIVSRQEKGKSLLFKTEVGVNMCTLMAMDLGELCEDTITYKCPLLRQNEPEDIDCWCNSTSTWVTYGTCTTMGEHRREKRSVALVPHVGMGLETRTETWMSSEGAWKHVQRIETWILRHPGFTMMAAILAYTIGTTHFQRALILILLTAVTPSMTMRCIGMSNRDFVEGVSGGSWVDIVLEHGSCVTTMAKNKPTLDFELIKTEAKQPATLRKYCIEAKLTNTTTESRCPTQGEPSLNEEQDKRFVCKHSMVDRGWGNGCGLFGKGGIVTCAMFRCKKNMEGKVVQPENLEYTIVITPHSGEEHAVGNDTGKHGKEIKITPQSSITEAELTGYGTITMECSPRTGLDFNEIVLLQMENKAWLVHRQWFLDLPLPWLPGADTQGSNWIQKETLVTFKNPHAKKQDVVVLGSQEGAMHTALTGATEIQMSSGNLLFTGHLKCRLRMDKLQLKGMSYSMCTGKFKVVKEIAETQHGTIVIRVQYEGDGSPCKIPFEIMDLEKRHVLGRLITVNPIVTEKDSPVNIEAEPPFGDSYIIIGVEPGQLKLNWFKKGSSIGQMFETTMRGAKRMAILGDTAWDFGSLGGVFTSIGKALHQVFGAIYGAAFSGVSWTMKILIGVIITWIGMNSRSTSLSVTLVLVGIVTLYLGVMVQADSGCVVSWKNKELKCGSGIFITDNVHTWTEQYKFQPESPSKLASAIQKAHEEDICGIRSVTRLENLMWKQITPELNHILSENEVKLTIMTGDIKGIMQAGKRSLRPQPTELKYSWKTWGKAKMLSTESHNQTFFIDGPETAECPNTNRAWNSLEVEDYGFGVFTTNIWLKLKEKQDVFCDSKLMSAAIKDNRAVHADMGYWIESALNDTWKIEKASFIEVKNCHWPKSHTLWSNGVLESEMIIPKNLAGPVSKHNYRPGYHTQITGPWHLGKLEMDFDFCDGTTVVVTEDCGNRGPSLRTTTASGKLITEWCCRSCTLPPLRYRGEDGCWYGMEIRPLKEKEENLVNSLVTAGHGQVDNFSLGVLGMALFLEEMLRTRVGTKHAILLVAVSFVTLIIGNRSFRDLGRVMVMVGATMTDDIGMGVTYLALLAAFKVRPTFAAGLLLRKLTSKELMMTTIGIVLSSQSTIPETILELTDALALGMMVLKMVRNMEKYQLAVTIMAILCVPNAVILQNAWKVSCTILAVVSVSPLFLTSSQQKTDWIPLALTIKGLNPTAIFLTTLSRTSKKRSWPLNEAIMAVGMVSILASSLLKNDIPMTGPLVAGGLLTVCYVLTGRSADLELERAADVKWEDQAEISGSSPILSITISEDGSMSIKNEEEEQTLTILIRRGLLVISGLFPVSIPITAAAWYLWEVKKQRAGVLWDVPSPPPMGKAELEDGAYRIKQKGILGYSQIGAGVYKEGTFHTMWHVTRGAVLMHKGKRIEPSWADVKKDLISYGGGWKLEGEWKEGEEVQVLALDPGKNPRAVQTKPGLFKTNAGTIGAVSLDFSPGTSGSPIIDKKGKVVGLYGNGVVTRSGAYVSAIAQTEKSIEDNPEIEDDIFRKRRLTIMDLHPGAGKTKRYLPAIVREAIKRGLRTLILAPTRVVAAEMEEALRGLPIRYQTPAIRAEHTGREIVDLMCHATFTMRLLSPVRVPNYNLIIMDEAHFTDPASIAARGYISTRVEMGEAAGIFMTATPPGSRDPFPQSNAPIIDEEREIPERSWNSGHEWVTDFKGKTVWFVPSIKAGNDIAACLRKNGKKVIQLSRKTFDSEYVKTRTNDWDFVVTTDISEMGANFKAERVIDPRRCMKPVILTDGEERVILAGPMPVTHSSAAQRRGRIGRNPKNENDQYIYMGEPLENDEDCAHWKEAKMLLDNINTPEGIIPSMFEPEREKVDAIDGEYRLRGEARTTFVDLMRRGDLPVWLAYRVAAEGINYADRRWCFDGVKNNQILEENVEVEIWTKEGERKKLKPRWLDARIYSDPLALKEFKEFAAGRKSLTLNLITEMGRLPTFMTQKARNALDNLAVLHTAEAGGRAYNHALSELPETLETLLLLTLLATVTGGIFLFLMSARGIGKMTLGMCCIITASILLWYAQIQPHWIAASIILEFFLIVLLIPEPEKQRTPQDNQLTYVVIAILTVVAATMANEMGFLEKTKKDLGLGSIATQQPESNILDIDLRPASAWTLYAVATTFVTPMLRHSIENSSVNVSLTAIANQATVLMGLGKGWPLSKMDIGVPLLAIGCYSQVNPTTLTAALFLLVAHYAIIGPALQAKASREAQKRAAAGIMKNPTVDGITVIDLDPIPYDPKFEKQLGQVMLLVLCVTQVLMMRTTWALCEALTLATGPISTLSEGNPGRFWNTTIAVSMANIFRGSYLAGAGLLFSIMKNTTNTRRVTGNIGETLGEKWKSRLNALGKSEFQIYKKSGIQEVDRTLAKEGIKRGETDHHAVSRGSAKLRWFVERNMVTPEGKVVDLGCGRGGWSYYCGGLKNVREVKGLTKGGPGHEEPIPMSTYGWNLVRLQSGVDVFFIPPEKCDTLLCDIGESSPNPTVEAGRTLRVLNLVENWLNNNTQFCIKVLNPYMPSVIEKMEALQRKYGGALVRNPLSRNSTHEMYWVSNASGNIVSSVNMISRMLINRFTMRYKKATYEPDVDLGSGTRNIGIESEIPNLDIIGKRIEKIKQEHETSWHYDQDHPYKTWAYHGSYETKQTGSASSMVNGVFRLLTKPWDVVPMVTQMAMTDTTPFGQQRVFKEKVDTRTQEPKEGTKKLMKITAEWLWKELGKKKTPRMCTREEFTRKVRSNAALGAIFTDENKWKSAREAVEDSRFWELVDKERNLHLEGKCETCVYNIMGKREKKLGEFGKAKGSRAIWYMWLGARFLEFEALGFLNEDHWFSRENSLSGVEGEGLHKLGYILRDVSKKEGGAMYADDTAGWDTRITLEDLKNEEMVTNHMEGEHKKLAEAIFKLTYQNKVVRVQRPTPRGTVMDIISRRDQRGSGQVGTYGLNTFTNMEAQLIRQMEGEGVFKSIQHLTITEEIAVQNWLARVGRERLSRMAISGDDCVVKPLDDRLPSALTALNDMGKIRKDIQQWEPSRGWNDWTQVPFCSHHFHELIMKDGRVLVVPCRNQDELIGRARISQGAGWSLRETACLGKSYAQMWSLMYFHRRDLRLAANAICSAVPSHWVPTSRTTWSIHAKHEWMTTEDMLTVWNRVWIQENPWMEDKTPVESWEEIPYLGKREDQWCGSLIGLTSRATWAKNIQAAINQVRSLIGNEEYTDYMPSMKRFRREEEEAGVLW

Row | Structure (SMILES) | inhibition | inhibition (measured here: pilot screen replicate inhibition) [%]
1 | CC1(C)O[C@@H]2[C@H](O1)[C@@H](CO)O[C@H]2n1cc(Br)c(=O)[nH]c1=O | -17.6% (inactive) | 
2 | NCCCC[C@@H]1NC(=O)c2cc([N+](=O)[O-])cc(F)c2NCCCC[C@@H](C(N)=O)NC(=O)CNC1=O | -4.1% (inactive) | 
3 | O=C(NCc1ccco1)c1nnc(Cc2ccc(F)cc2)o1 | 2.07% (inactive) | 
4 | N#Cc1c(-c2ccc(Cl)cc2)cc(-c2ccccc2)nc1SCC(=O)O | 1.16% (inactive) | 
5 | COc1ccc(-c2cc(-c3ccccc3)c(C#N)c(SCC(=O)O)n2)cc1 | 14% (inactive) | 
6 | O=C(O)c1cccc2c1/C(=N/Nc1ccc([N+](=O)[O-])cc1[N+](=O)[O-])c1ccccc1-2 | 20.5% (inactive) | 
7 | CC(=O)Nc1ccc(NC(=O)c2nc(S(=O)(=O)Cc3ccccc3)ncc2Cl)cc1 | -50.4% (inactive) | 
8 | COC(=O)c1ccc(NC(=O)c2nc(S(=O)(=O)Cc3cccc(C)c3)ncc2Cl)cc1 | -59.7% (inactive) | 
9 | CSc1ncc(Cl)c(C(=O)Nc2nnc(SC)s2)n1 | 5.42% (inactive) | 
10 | Cc1cccc(CS(=O)(=O)c2ncc(Cl)c(C(=O)NCc3ccccc3)n2)c1 | -74.2% (inactive) | 
11 | Cc1nnc(NC(=O)c2nc(S(=O)(=O)Cc3ccccc3C)ncc2Cl)s1 | 27.3% (inactive) | 
12 | Cc1ccccc1CS(=O)(=O)c1ncc(Cl)c(C(=O)Nc2ccc(F)cc2)n1 | -55.8% (inactive) | 
13 | Cc1nnc(NC(=O)c2nc(S(=O)(=O)Cc3ccccc3)ncc2Cl)s1 | 19.6% (inactive) | 
14 | Cc1ccc(NC(=O)c2nc(S(=O)(=O)Cc3ccccc3)ncc2Cl)cc1 | -43.4% (inactive) | 
15 | O=C(c1cc(-c2ccc(Br)cc2)nc2ccccc12)N1CCC1 | -2.19% (inactive) | 
16 | COc1ccccc1N1CCN(C(=O)c2oc3c(c2C)C(=O)CC(C)(C)C3)CC1 | 4.65% (inactive) | 
17 | O=C(N/N=C/C(Cl)=C\c1ccccc1)c1cnccn1 | -6.4% (inactive) | 
18 | C=CC[C@H](CC(=O)N[C@H](CO)Cc1ccccc1)C(=O)N[C@@H](COC(=O)[C@H](CC=C)CC(=O)OC(C)(C)C)Cc1c[nH]c2ccccc12 | -0.83% (inactive) | 
19 | COc1ccc(/C=C2/SC(=O)N(CCC(=O)Nc3ccc(S(=O)(=O)Nc4nccs4)cc3)C2=O)cc1 | -5.09% (inactive) | 
20 | O=C(/C(=C(/[O-])c1ccccc1)[n+]1ccccc1)c1ccc([N+](=O)[O-])cc1 | 3.25% (inactive) | 
21 | CCCc1ncc(CN2CCCCC2C(=O)Nc2ccc(Oc3ccccc3)nc2)cn1 (stereo unspecified) | -5.15% (inactive) | 
22 | CCCCn1c(N)c(N(C)C(=O)c2cn(-c3ccccc3)nc2-c2ccccc2)c(=O)[nH]c1=O | -2.61% (inactive) | 
23 | NS(=O)(=O)c1ccc2nc(NC(=O)Nc3ccc(F)cc3)sc2c1 | -9.52% (inactive) | 
24 | O=C(Nc1ccc(Cl)c(S(=O)(=O)N2CCOCC2)c1)c1cccs1 | -1.55% (inactive) | 
25 | Cc1cccc(CS(=O)(=O)c2ncc(Cl)c(C(=O)Nc3c(C)cccc3C)n2)c1 | -57.4% (inactive) | 
26 | CC(=O)Nc1ccc(NC(=O)c2nc(S(=O)(=O)Cc3cccc(C)c3)ncc2Cl)cc1 | -42.6% (inactive) | 
27 | O=C(Nc1ncccc1O)c1ccc2c(c1)OCO2 | 0.74% (inactive) | 
28 | Cc1cc(Cl)ccc1OCC(=O)Nc1ccccc1C(=O)N1CCOCC1 | 5.18% (inactive) | 

Row | Structure (SMILES) | inhibition | inhibition (measured here: pilot screen replicate inhibition) [%]
29 | O=C1CC(c2ccccc2)NC(=S)N1 (stereo unspecified) | 3.85% (inactive) | 
30 | O=C1NC(=S)NC1(c1ccccc1)c1ccccc1 | -4.65% (inactive) | 
31 | CCCSc1nc(O)c(C2OC(=O)c3c2ccc(OC)c3OC)c(=O)n1-c1ccccc1 (stereo unspecified) | 11.7% (inactive) | 
32 | CCCCSc1nc(O)c(C2OC(=O)c3c2ccc(OC)c3OC)c(=O)n1-c1ccccc1 (stereo unspecified) | 17.6% (inactive) | 
33 | CCSc1nc(O)c(C2OC(=O)c3c2ccc(OC)c3OC)c(=O)n1CC (stereo unspecified) | 6.79% (inactive) | 
34 | CCCCSc1nc(O)c(C2OC(=O)c3c2ccc(OC)c3OC)c(=O)n1C (stereo unspecified) | -5.49% (inactive) | 
35 | Cc1cc2c3c([nH]c2cc1S(=O)(=O)NCc1ccc(CN2CCCCCC2)o1)CCCC3=O | -7.25% (inactive) | 
36 | Cc1ccc(S(=O)(=O)N/N=C/c2ccc(O)c(O)c2)cc1[N+](=O)[O-] | 0.74% (inactive) | 
37 | CCN(CC)CCNC(=O)c1ccc(NC(=O)c2cc(S(=O)(=O)N3CCCCC3)ccc2N2CCOCC2)cc1 | -2.25% (inactive) | 
38 | COc1ccc(-n2cccc2C=O)cc1 | -11.6% (inactive) | 
39 | Cc1cc2nc(/C(C#N)=C\c3ccc(-c4ccccc4C(=O)O)o3)[nH]c2cc1C | -2.36% (inactive) | 
40 | COc1cc(/C=C2\C(C)=C(C#N)c3nc(N)c(C#N)c(C)c32)ccc1OCC(=O)O | -6.96% (inactive) | 
41 | CCOC(=O)CSc1nc(N)c(C#N)c(-c2ccc(OCC)cc2)c1C#N | -3.48% (inactive) | 
42 | Cc1cc2nc3s/c(=C/c4ccc(-c5ccccc5C(=O)O)o4)c(=O)n3c2cc1C | -33.6% (inactive) | 
43 | O=C1OC(c2ccccc2)=CC1=Cc1ccccc1O | -6.29% (inactive) | 
44 | CC1CCCC(NC(=O)C2N(CCCN3CCCC3)C(=O)C3C(C(=O)Nc4ccc(Cl)cc4)C4C=CC32O4)C1C (stereo unspecified) | -9.14% (inactive) | 
45 | Cc1cc(C)cc(NC(=O)COC(=O)Cc2ccccc2F)c1 | -2.95% (inactive) | 
46 | CS(=O)(=O)NCc1nnc(SCc2c(F)cccc2Cl)o1 | -7.53% (inactive) | 
47 | C=CCn1c(SCC(=O)/C(C#N)=C(\C)N)nnc1C1CCCCC1 | -2.77% (inactive) | 
48 | CCN(C[C@H]1N[C@@](C)(C(=O)OC)[C@H]2C(=O)N(C)C(=O)[C@@H]12)S(=O)(=O)c1ccc(OC(F)(F)F)cc1 | -7.6% (inactive) | 0.305
49 | O=C1/C(=C\c2ccc(Br)cc2)SC(=S)N1NS(=O)(=O)c1ccccc1 | -8.31% (inactive) | 
50 | CC(=O)N1C(=O)/C(=C2\SC(=S)N(NS(=O)(=O)c3ccc(C)cc3)C2=O)c2ccccc21 | 5.31% (inactive) | 
51 | Cc1ccc(S(=O)(=O)NN2C(=O)/C(=C/c3ccc(F)cc3)SC2=S)cc1 | 9.54% (inactive) | 
52 | O=C1/C(=C/c2ccccn2)SC(=S)N1NS(=O)(=O)c1ccccc1 | 8.55% (inactive) | 
53 | Cc1ccc(S(=O)(=O)NN2C(=O)/C(=C/c3cccnc3)SC2=S)cc1 | 14.3% (inactive) | 
54 | O=S(=O)(NCc1nc2ccccc2[nH]1)c1ccccc1 | -2.6% (inactive) | 
55 | O=C1/C(=C/C=C/c2ccco2)SC(=S)N1NS(=O)(=O)c1ccccc1 | 64.5% (inactive) | 

Source: PubChem BioAssay AID588689 (Southern Research Specialized Biocontainment Screening …, 2011)
